Test results taken from PubChem BioAssay (NCI).
This is part of a sample that, as a whole, favours compounds with a hit. Of some 83,000 tested, about 20% had one in any assay.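 Activity criterion: percent growth below 10, measured after cells in 96-well plates were exposed to a single compound concentration for 48 hours.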 Unmarked numbers belong to inactive results. Activity calls are given as the source filed them.

Test system: UACC-62 melanoma
Test: NCI-60 one-dose screen, 48 h (100 = growth as untreated, 0 = no growth, -100 = all killed)
Details: 10 µM unless noted
Experimental: Growth inhibition of the UACC-62 human tumor cell line is measured as a screen for anti-cancer activity. Cells are grown in 96 well plates and exposed to the test compound for 48 hours. Compounds are tested at a single concentration, which is 10^-5 M for most compounds. The reported endpoint is percent growth (GI% or GIPRCNT), where numbers from 0 - 100% represent growth inhibition, and numbers from -100% - 0 represent cell death. For example, a value of 40 represents 60% growth inhibition. A value of 0 means no net growth occurred over the course of the experiment. A value of -40 indicates 40% of cells at the beginning of the experiment died by the end of the experiment. A value of -100 means all cells are dead at the end of the experiment.
NCI-60 Human Tumor Cell Lines Screen was performed using the standard one-dose NCI protocol, which is described in more detail at https://dtp.cancer.gov/discovery_development/nci-60/default.htm.
Compounds with GIPRCNT values below 10 were considered active. Activity score was based on GIPRCNT using the following formula: […]
Score is 0 for GIPRCNT values of 100 or above, 50 for GIPRCNT values of 0, and 100 for GIPRCNT values of -100.

Row | SMILES | growth
1 | COc1cc(/C=N/O)nc(-c2ccccn2)c1 | 4.54% (active)
2 | c1ccc(Cn2cnc3ccc(-c4nc(-c5ccc6c(c5)ncn6C5CCCCC5)cn5ccnc45)cc32)cc1 | -31.2% (active)
3 | O=C1/C=C/[C@@H](O)[C@@H]2C[C@@H](O)C[C@H]2/C=C/CCC[C@H](CCc2cccc3ccccc23)O1 | 11.9%
4 | COc1cc2c(c(OC)c1OC)CCC(c1cccc(NC(=O)c3cccc(Br)c3)c1)O2 (stereo not given) | 70.1%
5 | COCc1cnccc1NC1CCCCCC1 | 98.7%
6 | O=C(Cc1ccc(/C=C/C(=O)c2ncc[nH]2)cc1)Nc1ccc(Cl)cc1 | 41.2%
7 | CCCCCN1C=C/C(=C\C(=O)n2ccc3ccccc32)c2ccccc21 | 67%
8 | O=C(N/N=C/c1ccc(Oc2ccccc2)cc1)c1cnn2c1NC(c1ccccc1)C2 (stereo not given) | 6.85% (active)
9 | C=C1C(=O)O[C@H]2[C@H]1CC/C(COC(=O)NCc1c[nH]c3ccc(F)cc13)=C\CC[C@@]1(C)O[C@@H]21 | -75.1% (active)
10 | CCc1ccc(CNc2ccc(N3CCOCC3)c(C(=O)O)c2)cc1 | 102%
11 | CCN(Cc1ccccc1)c1ccc(C=O)cc1 | 85.2%
12 | C=C1C(=O)O[C@H]2[C@H]1CC/C(C(=O)NCCCCCNC(=O)/C1=C/CC[C@@]3(C)O[C@H]3[C@H]3OC(=O)C(=C)[C@@H]3CC1)=C\CC[C@@]1(C)O[C@@H]21 | 97.9%
13 | Cc1c2cc[nH]c(=O)c2c(C)c2c1[nH]c1cc(OCCN3CCN(C)CC3)ccc12 | 5.81% (active)
14 | CN(C)CCC(=O)c1ccc([N+](=O)[O-])cc1 | 98.6%
15 | COc1ccc(-c2[nH][nH]c(=O)c2-c2nc3ccccc3s2)cc1 | 98%
16 | Brc1ccc(Nc2csc(-c3ccccn3)n2)cc1 | 67.1%
17 | CN(C)c1ccc(Nc2c3ccccc3nc3cc(NC(=O)CCN4CCCC4)ccc23)cc1 | 15.5%
18 | COc1ccc(N2CCN(c3ccc(NC4=C(Cl)C(=O)c5ncccc5C4=O)cc3)CC2)cc1 | 34.1%
19 | COc1cccc(-c2nc3occn3c2-c2ccnc(NCCNS(=O)(=O)c3ccc(C(F)(F)F)cc3)n2)c1 | 66.5%
20 | CC(=O)CCC(=O)OCc1cc(=O)c(O)co1 | 103%

Row | SMILES | growth
21 | COc1cc2nc(-c3ccc(Cl)cc3)cc(OCCCN3CCOCC3)c2cc1OC | -20.9% (active)
22 | CCC(CC)NCC(C)(C)O | 94.4%
23 | O=C(/C(=C\c1ccc([N+](=O)[O-])cc1)S(=O)Cc1ccc(Cl)cc1)c1ccc(Cl)cc1 (stereo not given) | 69.2%
24 | COc1cc(C(=O)Nc2cc3c(cc2Oc2cc(C)cc(C)c2)C(=O)N(C)[C@@H](CC(=O)N(C)O)C(=O)N3)c(Br)c(OC)c1OC | -69% (active)
25 | C=C1C(=O)O[C@H]2[C@H]1CC/C(CNC(=O)/C=C/c1cccc(OC)c1)=C\CC[C@@]1(C)O[C@@H]21 | -26.6% (active)
26 | O=C1/C=C/[C@@H](O)[C@@H]2C[C@@H](O)C[C@H]2/C=C/CCC[C@H](CCc2ccc3ncccc3c2)O1 | 4.66% (active)
27 | Cc1c(C(=O)NCCC(=O)NO)sc2ncnc(Nc3ccc(NC(=O)Nc4cccc(C(F)(F)F)c4)cc3)c12 | 99.6%
28 | O=C1NN(C(=O)c2ccccc2)C(c2ccc(Cl)c(Cl)c2)=C/C1=C\c1ccc([N+](=O)[O-])cc1 | 70.3%
29 | CC1=C(C(=O)/C=C/c2c[nH]c3ccccc23)C(c2ccccc2)NC(=S)N1 (stereo not given) | 83.6%
30 | Cn1c(N2NC(=O)C(N=Nc3ccc(S(N)(=O)=O)cc3)C2=O)nc(-c2ccco2)c(C#N)c1=O (stereo not given) | 83.5%
31 | CC1(C)NCCC[C@]2(C)[C@H]3CC[C@@H]4[C@H]5[C@H](C(=O)/C=C/c6ccco6)CC[C@]5(CO)CC[C@@]4(C)[C@]3(C)CC[C@@H]12 | 87.8%
32 | COc1ccc(/C=N/NC(=O)c2cnn3c2NC(c2ccccc2)C3)cc1OC (stereo not given) | 47.7%
33 | C=C1C(=O)O[C@H]2[C@H]1CC/C(COC(=O)NCc1c[nH]c3ccc(Br)cc13)=C\CC[C@@]1(C)O[C@@H]21 | -63% (active)
34 | Cn1cc(-c2csc(-c3c[nH]c4ccccc34)n2)c2ccnc(Cl)c21 | 84.9%
35 | NC(=NCCCOc1ccc(F)cc1)Nc1ccc(I)cc1 | 82.8%
36 | S=c1cc(S)c2cc(Br)ccc2[nH]1 | 83.4%
37 | COc1cc(C2C3CC4CCCC[C@H]4N3[C@@]3(C(=O)Nc4cc(Cl)ccc43)C2C(=O)c2nc3ccccc3[nH]2)cc(OC)c1OC (stereo not given in full) | 57.5%
38 | COc1cc2oc(-c3cccc(C(=O)Nc4ccccc4)c3)cc(=O)c2c(O)c1OC | 38.9%
39 | COc1cc(/C=C\C(=O)O)ccc1OCc1ccccc1 | 93.2%
40 | O=C1CC(=O)OC(c2ccc([N+](=O)[O-])cc2)O1 | -72.2% (active)
